Experimental data from PubChem BioAssay AID720489 (Milwaukee Institute for Drug Discovery, 2013).
The list shows a part of the results. Unmarked numbers belong to inactive results. Active and inactive are the calls of the source.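 How the source made its calls: active means fluorescence interference ratio at or below 0.8 quencher or at or above a set limitenhancer; inactive means the rest.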

test: Cy5-DNA-NS3h complex fluorescence interference, confirmation, artefact control for HCV NS3 helicase inhibitor project, biochemical, ChemBridge library (AID 720489); conditions: Cy5-dT15 DNA/NS3h fluorescence interference counterscreen; at 100 µM;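 further: ratio of compound fluorescence to mean of negative controls so 1 means no interference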

Compound	fluorescence interference ratio
CCN(CC)c1ccc(C=C2C(=O)N(C)C(=O)N(C)C2=O)c(O)c1	1
COc1cc(C=C2C(=O)NC(=O)NC2=O)ccc1OCCOc1ccc([N+](=O)[O-])cc1	0.667 (active)
O=C(NC(=S)Nc1ccc(-c2nc3cc(Cl)ccc3o2)cc1)c1ccco1	1.01
COc1ccc(C(=O)Oc2ccc3oc(=O)cc(C)c3c2)cc1OC	0.772 (active)
CCOc1ccc(C=C2C(=O)NC(=O)NC2=O)cc1Cl	0.902
Cc1ccc(C(=O)NCCNc2ccc([N+](=O)[O-])cc2)cc1	0.955
CCN(CC)c1ccc(NC(=O)/C(=C\c2ccccc2)NC(C)=O)cc1	1.09
COc1cc(/C(O)=C(\C#N)c2nc3ccccc3n2C)cc(OC)c1OC	0.722 (active)
O=C1NC(=O)C(=Cc2cc([N+](=O)[O-])cc(Br)c2O)C(=O)N1	0.747 (active)
N#Cc1c(N)nc2sc(C(=O)Nc3ccccc3)c(N)c2c1-c1ccco1	0.783 (active)
O=c1c2c(nc3cc(-c4cccc(F)c4)[nH]n13)CCS2	0.718 (active)
COc1ccc(N2C(=O)C=CC2=O)c([N+](=O)[O-])c1	0.746 (active)
CC(C)(C)N1C(=O)NC(=O)C(=Cc2cccs2)C1=O	0.788 (active)
Cc1ccc(C(=O)C[n+]2cc(-c3ccccc3)n3c2CCCCC3)cc1	1.02
C=CCN1C(=O)/C(=C\c2cc(OC)c(O)c([N+](=O)[O-])c2)C(=O)NC1=S	0.746 (active)
